Assay outcomes: PubChem BioAssay, Broad Institute
Most compounds without a hit are left out; they make up all but 1.8% or so of the library.
EWS-Fli inh = EWS/Fli-driven NR0B1 reporter inhibitors, primary screen, A673 cells, NR0B1 luciferase, luminescence, MLPCN library; actives 0.67% (n = 350,000); viability-normalised; inhibition, % at 12.6 µM;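 active = mean inhibition of at least 50% after viability correction, with every replicate also passing that limit; inconclusive = mean reaches 50% but only one of two replicates passes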;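 also: firefly luciferase signal divided by Alamar Blue viability fluorescence both relative to DMSO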
RAD54 branch = inhibitors of human RAD54 branch migration, primary screen, biochemical, fluorescence, single point; actives 0.14% (n = 360,000); DNA repair and recombination protein RAD54-like (Homo sapiens), Q92698; RAD54 Holliday junction branch migration, FAM/BHQ fluorescence; inhibition, % at 10.4 µM;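 active = mean normalized replicate activity at least 40 and at least half of replicates scoring 40 or more; inconclusive = only one of the two criteria met; inactive = mean below 40 and under half of replicates reaching 40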;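 also: 0% = median of neutral control wells and 100% = median of positive control wells; inhibitors cause a drop in the FAM fluorescence signal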
Target sequence (Q92698 whole entry, looked up): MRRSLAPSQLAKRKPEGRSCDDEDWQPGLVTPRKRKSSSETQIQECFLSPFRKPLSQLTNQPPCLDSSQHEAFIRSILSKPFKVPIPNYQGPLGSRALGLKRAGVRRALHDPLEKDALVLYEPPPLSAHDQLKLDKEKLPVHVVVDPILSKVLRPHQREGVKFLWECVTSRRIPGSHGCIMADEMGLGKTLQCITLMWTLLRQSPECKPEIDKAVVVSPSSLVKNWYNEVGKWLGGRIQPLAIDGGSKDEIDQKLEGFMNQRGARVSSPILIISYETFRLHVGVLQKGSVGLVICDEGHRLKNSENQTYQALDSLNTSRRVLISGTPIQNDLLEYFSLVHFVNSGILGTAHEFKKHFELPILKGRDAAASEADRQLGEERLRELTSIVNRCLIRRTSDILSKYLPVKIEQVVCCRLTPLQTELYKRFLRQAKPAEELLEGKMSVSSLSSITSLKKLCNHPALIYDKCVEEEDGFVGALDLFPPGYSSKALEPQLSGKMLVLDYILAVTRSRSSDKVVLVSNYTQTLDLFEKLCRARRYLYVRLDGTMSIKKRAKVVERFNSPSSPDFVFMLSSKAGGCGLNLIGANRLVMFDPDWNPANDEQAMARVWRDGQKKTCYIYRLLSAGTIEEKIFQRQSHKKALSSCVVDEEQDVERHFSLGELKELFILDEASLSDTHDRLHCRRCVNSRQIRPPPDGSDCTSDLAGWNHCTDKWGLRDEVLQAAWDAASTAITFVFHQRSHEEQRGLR
INS-1E GSIS act = GLuc luminescence reporter in INS-1E cells, primary screen for activators of glucose-dependent secretion of insulin. INS-1E GLuc reporter insulin secretion, 2-3 h. activation, % at 16.6 µM. actives 0.61% (n = 370,000). AID 743287, 2014;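 active = lowest replicate activation of at least 40%, so every replicate reaches that level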;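 also: 0% = median of neutral control wells and 100% = median of IBMX positive control wells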
RAD52 anneal inh = RAD52 DNA annealing inhibitors, primary screen, biochemical, FRET, single point, set 2 | inhibition, % at 18.7 µM | DNA repair protein RAD52 homolog (Homo sapiens), P43351 | actives 0.46% (n = 360,000) | recombinant RAD52 DNA annealing, FRET fluorescence;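 active = every replicate showing at least 50% inhibition; inconclusive = mean inhibition at least 50% but not in every replicate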
LGR2 antag = inhibitors of bursicon-induced LGR2 CRE-luciferase signal, primary screen, cell-based, HEK293, CRE-luciferase reporter, bursicon stimulation | bursicon-stimulated, 4 h | actives 0.35% (n = 380,000) | inhibition, % at 9.99 µM | Drosophila bursicon receptor LGR2 (rickets);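 active = drop in luminescence signal, shown as inhibition above about 50% in the replicate tests, limit read from the data, passing the limit was not always enough; inconclusive = probably only some replicates passing the limit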;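 also: agonist challenge used bursicon conditioned medium at about half maximal strength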
CFTR F508del cor = F508del CFTR correction, initial screen, CFBE line, single point | CFBE cells, YFP halide quenching; stimulated with forskolin plus potentiator P3; % fluorescence drop versus neutral controls | activity (quench increase), % at 7.58 µM | actives 0.36% (n = 350,000) | AID 720511, 2013;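 active = mean added fluorescence quench of at least 8% versus neutral control, with both replicates also reaching 8%; inconclusive = only one of the mean or replicate conditions met; inactive = mean below 8% and not both replicates reaching 8%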;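 also: cells transiently co-express mutant CFTR-F508del with the halide-sensitive YFP; corrector assay measuring rescue of mutant channel to the surface after 24 h compound exposure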
DNA binding = DNA binding of candidate compounds, dose response, artefact control for RAD54 inhibitor project, biochemical, fluorescence polarization, cherry-pick | AID 651673, 2012 | actives 8% (n = 460) | shares compounds with RAD54 branch | Acridine orange-DNA displacement, 20 min | AC50, µM (series often up to 35 µM), inactives show at the top dose activity change, negative = DNA binding;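 active = signal drop giving an AC50 within twice the top valid tested concentration of each sample, actives reach about 35 µM in these data; inactive = activity opposite to expected, plus the rest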;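 also: polarization loss reports compound binding to salmon sperm DNA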
Active calls of the source: *; i = inactive; ? = inconclusive; . = no result given.

SMILES	EWS-Fli inh	RAD54 branch	INS-1E GSIS act	RAD52 anneal inh	LGR2 antag	CFTR F508del cor	others
Cc1cc(C(=O)CN2C(=O)C(=O)N(Cc3ccco3)C2=O)c(C)n1CCc1ccccc1	54*	-2	-6	-30	2	0
CC(=O)c1ccc(N=Nc2ccc(N(C)C)cc2)cc1	26	-2	11	7	.	3
O=C(Nc1ccccc1F)N1C[C@H]2[C@@H](c3ccccc31)[C@@H](CO)N2C(=O)c1ccccc1F	-29	4	-3	0	-18	2
C/C(=N/Oc1nc(C)cc(C)n1)c1ccc(F)cc1	.	4	64*	.	-49	.
Nc1ccc(-c2c3ccc(=O)cc-3oc3cc(O)ccc23)cc1C(=O)O	-27	.	-30	i	-8	8.8*
CCN1C(=O)CC(c2ccccc2)N(C2CCCC2)c2nc(Nc3ccc(C(=O)NC4CCN(C)CC4)cc3OC)ncc21 (stereo not drawn)	.	44	.	.	.	.
C#CCN(C[C@@H]1[C@@H](OC(=O)NC2CCCC2)[C@@H](OC(=O)NC2CCCC2)Cn2c(=O)ccc(=O)n21)S(=O)(=O)c1ccc(C)cc1	68*	10	-35	-7	66*	-9
CCCOc1ccc(-c2cn3ccccc3n2)cc1	47	.	2	-4	75*	3
Oc1cccc2ccc(Nc3ccccn3)nc12	.	94*	.	.	.	.	DNA binding=-9%
Cc1cn(C(C)C)c(=O)n(-c2ccccc2)c1=O	-4	14	.	-4	-21	1
COc1ccc(OC)c(N(CC(=O)NN=C2CCN(C)CC2)S(=O)(=O)c2ccccc2)c1	-14	0	93*	-3	-12	2
CCCCN(C)CCNC(=S)Nc1ccc2nc(N3CCN(CC)CC3)cc(C)c2c1	14	81*	0	95*	6	-2	DNA binding=9%
Cc1cc(N2CCN(C)CC2)nc2ccc(NC(=S)NCCN3CCc4ccccc4C3)cc12	38	89*	-3	81*	-15	2	DNA binding=5%
Cc1ccc2c(CN3CCN(S(=O)(=O)c4ccc(Cl)cc4)CC3)cc(=O)oc2c1C	24	8	24	-15	-13	19*
CCOc1ccc(/C=C2\SC(=S)N(CCCC(=O)NCCCN3CCOCC3)C2=O)cc1	81*	-20	-5	-7	-18	-1
COc1ccc(C(=O)CN2CCN(CCN3C(=O)c4cccc5cccc(c45)C3=O)CC2)cc1	-23	64*	-7	-6	-9	2	DNA binding=-19%
CCN1CCN(c2nn3c(=O)c4ccccc4nc3c3ccccc23)CC1	.	57*	.	.	.	.	DNA binding=i
O=C(CCN1CCCCC1)N[C@H]1CC[C@@H](CCNS(=O)(=O)c2ccc(F)cc2)O[C@@H]1CO	0	-5	1	5	11	2
C=C1C(=O)O[C@@H]2C[C@@H](C)[C@@H]3C=CC(=O)[C@@]3(C)[C@@H](OC(C)=O)[C@H]12	62*	.	37	-20	103*	-2
COc1cccc2sc(N(CCCN(C)C)C(=O)c3ccc(S(=O)(=O)N4CCCc5ccccc54)cc3)nc12	33	12	-27	45	26	0
Cc1ccc2nc3c(cc(C(=O)NCCN4CCOCC4)c(=N)n3CCCN3CCOCC3)c(=O)n2c1	.	66*	.	.	.	.	DNA binding=-15%
COc1ccc(C(=O)C2CCCN(Cc3ccc(C#CCCO)cc3)C2)c(OC)c1 (stereo not drawn)	7	-5	19	-30	14	0
C[C@H]1CN([C@@H](C)CO)C(=O)Cc2cc(NC(=O)Nc3ccc(F)cc3)ccc2O[C@H]1CN(C)Cc1ccc(Cl)c(Cl)c1	-12	7	-15	0	5	-2
O=C(CS(=O)(=O)c1ccccc1)Nc1ccc(Br)cn1	.	?	19	.	-12	.	DNA binding=8%
N#CSCC(=O)c1cccc2ccccc12	4	-2	7	-7	.	.
SMILES	EWS-Fli inh	RAD54 branch	INS-1E GSIS act	RAD52 anneal inh	LGR2 antag	CFTR F508del cor	others
COCCNCC(O)CON=C1c2ccccc2-c2ccccc21 (stereo not drawn)	-12	.	7	-13	7	0
CCCc1cc2c(OC)ccc(O)c2c(=O)n1C	-9	.	53*	-15	-22	-1
Cc1nn(Cc2ccccc2)c(C)c1NC(=O)CSc1n[nH]c(C)c1[N+](=O)[O-]	.	.	18	.	-2	.
COc1ccccc1NC(=O)CNC(=O)c1ccccc1	.	52*	.	.	.	.	DNA binding=-14%
Cc1ccc2nc(-c3ccc(NC(=O)C(C)Sc4nncs4)cc3)sc2c1 (stereo not drawn)	29	-13	12	-20	58*	2
CN(C)CCCNc1nc(-c2ccccc2)nc2ccccc12	-10	67*	48	48	-13	0	DNA binding=-22%
COC(=O)Nc1nc2ccc(C(=O)c3cccs3)cc2[nH]1	64*	-2	.	-3	11	-4
COc1ccc(-c2nc(C(N)=O)c3[nH]c(=O)n(-c4cccc(Cl)c4)c3n2)cc1OC	.	8	.	.	.	.
CC1=C(C(=O)OCc2ccccc2)C(c2ccc(Cl)cc2)NC(=O)N1C (stereo not drawn)	8	4	.	-1	.	1
C[C@H]1CN([C@@H](C)CO)C(=O)Cc2cc(NC(=O)Nc3ccc(C(F)(F)F)cc3)ccc2O[C@H]1CN(C)Cc1ccc(Cl)c(Cl)c1	6	2	0	-21	9	0
CCOC(=O)c1cnc2c(C)cccc2c1NCCCN1CCOCC1	12	95*	11	17	-10	5	DNA binding=-19%
COc1ccc(NC(=O)CN2CCC(NC(=O)C3CCCCC3)CC2)cc1	.	4	.	.	.	.
CCOC(=O)c1c(C)n(C)c2ccc(OCC(O)CN3CCC(C)CC3)cc12 (stereo not drawn)	0	?	5	26	-16	0	DNA binding=-8%
COCc1cc(C)nc(SCC(=O)Nc2nc(C)cs2)c1C#N	62*	-4	-14	-26	21	0
O=C(NC(=S)Nc1ccccc1N1CCCC1)c1ccc([N+](=O)[O-])cc1	.	.	-7	.	-28	.
O=c1c(C=Nc2ccc(Oc3ccccc3)cc2)c[nH]n1-c1cccc(Cl)n1	.	10	107*	.	.	.
CCN1CCN(c2cc(C)c3cc(NC(=S)NCCN(C)C)ccc3n2)CC1	0	93*	0	98*	-12	1	DNA binding=-9%
COc1cccc(N2CCN(C(=O)c3ccc(CS(=O)c4ccccc4Cl)o3)CC2)c1 (stereo not drawn)	51*	-8	-25	0	-5	0
Cn1c2ccc(F)cc2c2ncn(CCCN(CCO)CCO)c(=O)c21	.	54*	.	.	.	.	DNA binding=-14%
